The text below walks through data of PubChem BioAssay (NCATS).

For assay [1], the target named is Glucocorticoid receptor (Homo sapiens) (UniProt P04150). Briefly: GR-GFP Redistribution (AID 450;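 active = compounds whose dose series gives a full or clear partial fitted curve of increased nuclear translocation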; note: potency is the fitted concentration of half-maximal effect). The note with it: U2OS GR-GFP nuclear translocation, laser cytometry, 2 h.
The target is the same in assay [2]. Briefly: GR-EFC Redistribution (AID 451; calls by dose curve; note: potency is the fitted concentration of half-maximal effect). The note with it: CHO-K1 GR-EFC translocation, beta-gal luminescence, 2 h. An outline of the steps:
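Translocation of GR-ED fusion to nuclear EA restores b-gal, read by luminescence after 1 h room-temperature detection. Engineered CHO-K1 biosensor cells, 1,000/well, exposed 2 h at 37 C to titrations up to 46 uM final.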

Assay [3] concerns the target Mitogen-activated protein kinase 10 (Mus musculus) (UniProt Q61831). Briefly: JNK3 AlphaScreen Assay (AID 530; active = well fitted curve in either direction with a large enough effect, not every such curve was filed as active;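 note: kinase came from lysate of stimulated human HepG2 cells; signal reports phosphorylation of biotinylated GST-cJun 1-79 at Ser73 with 10 µM ATP; % is set by controls: 0 for no effect and ±100 for the full control effect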). To be noted: JNK3 lysate, c-Jun phosphorylation; series mostly up to 57.1 µM. An outline of the steps: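 Compound titrations were preincubated 15 minutes at room temperature with substrate, antibody and pre-activated JNK3-containing HepG2 lysate. Reactions were started with 10 uM ATP and stopped with EDTA-containing bead buffer for AlphaScreen detection.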

In assay [4] the target is 3',5'-cyclic-AMP phosphodiesterase 4B (Homo sapiens) (UniProt Q07343). Briefly: qHTS Assay for Inhibitors of PDE-IV (AID 607; active = well fitted activation curve with a large enough effect in the main read-out, with a control signal flat, not every such curve was filed as active; note: % of control where 0% means no effect). The note with it: HEK293 ACTOne CNG channel cells, membrane potential fluorescence; series mostly up to 22.9 µM. An outline of the steps: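 HEK293 ACTOne cells with CNG channel (1000/well), endogenous PDE4; membrane potential dye, compounds up to 22.9 uM final. Fluorescence Ex 535/Em 590; RO 20-1724 (100 uM final) as reference.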
A general note: In qHTS, concentration-response curves come from the screen itself.

Assay [5] has as its target Cytochrome P450 2D6 (Homo sapiens) (UniProt P10635). Briefly: qHTS Assay for Inhibitors and Substrates of Cytochrome P450 2D6 (AID 891). Note: potency is the fitted concentration of half-maximal effect; nearly all actives have a fitted effect of over 60% in size. To be noted: recombinant CYP2D6, luciferin-ME EGE luminescence; series mostly up to 57.1 µM. Summed up:
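Human CYP2D6 (5 nM) with 30 uM Luciferin-ME EGE (at Km) in 100 mM KPO4, compound preincubated 10 min, then NADPH regeneration system for 60 min at room temperature. Luciferin read by luminescence; normalized to 1.43 uM quinidine.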

Assay [6] can be described thus: qHTS Assay for Lipid Storage Modulators (AID 1519; calls by dose curve; for activity change, negative = inhibition: % is set by controls: 0 for no effect and ±100 for the full control effect). To be noted: Drosophila S3 cells, BODIPY lipid droplet/cell ratio, laser cytometry, cells loaded with oleic acid; for activity change, negative = inhibition: at 57.5 µM (top of the series). An outline of the steps: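 Cells seeded at 5,000 per well were treated with compounds over a concentration series and loaded with oleic acid (400 uM, as added). Lipid droplet fluorescence (488 nm excitation, 500-530 nm channel) was read by laser-scanning cytometry and normalized to 20 uM Triacsin C.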

The target in assay [7] is DNA dC->dU-editing enzyme APOBEC-3G (Homo sapiens) (UniProt Q9HC16). Briefly: qHTS for inhibitors of Vif-A3G interactions: Validation (AID 588379). Note: 0% is about no effect. To be noted: Vif-A3G protein interaction assay; series mostly up to 46.1 µM. An outline of the steps: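 HeLa cells stably expressing Vif and A3G-eYFP, 700 cells/well, incubated overnight at 37 deg C, then exposed to compound overnight at 37 deg C. Inhibition of Vif-mediated degradation read as increased yellow fluorescence (Ex 488/Em 500-530) by laser-scanning cytometry.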

The test system of assay [8] is Zika virus NS2B-NS3 protease. Briefly: Primary screen GU AMC qHTS for Zika virus inhibitors (AID 1347154).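 Note: 0% = no-inhibitor control and -100% = no-enzyme control; nearly all actives have a fitted effect of over 70% in size.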 The note with it: Zika NS2B-NS3 unlinked protease, AMC fluorogenic substrate; series mostly up to 54.1 µM. An outline of the steps: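 Fluorogenic AMC-substrate cleavage by noncovalent NS2B-NS3 protease complex (25 nM, pH 8.0 Tris buffer with Tween 20) followed for 15 minutes at room temperature (~20% conversion). Percent inhibition from ex340/em450 signal change, fitted by 4-parameter Hill equation.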

The target in assay [9] is Cytochrome P450 1A2 (Homo sapiens) (UniProt P05177). Briefly: p450-cyp1a2 (AID 410; calls by dose curve). The note with it: recombinant CYP1A2, luciferin-ME demethylation, luminescence; series mostly up to 57 µM. An outline of the steps: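 20nM CYP1A2 with 100uM Luciferin-ME (at Km) in 100mM KPO4; compound preincubated 10 min, NADPH regeneration added, 60 min at room temperature. Luciferin quantified by luminescence after detection reagent; normalized to 57 uM furafylline.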

The target of assay [10] is Cytochrome P450 3A4 (Homo sapiens) (UniProt P08684). Briefly: qHTS Assay for Inhibitors and Substrates of Cytochrome P450 3A4 (AID 884). Note: potency is the fitted concentration of half-maximal effect; nearly all actives have a fitted effect of over 50% in size. The note with it: recombinant CYP3A4, Luciferin-PPXE luminescence; series mostly up to 57.1 µM. Summed up:
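20 nM human CYP3A4 with 25 uM Luciferin-PPXE (at KM) in 200 mM KPO4, preincubated 10 min with compound; NADPH regeneration started a 60 min RT reaction. Luciferin detected by luminescence, normalized to 57 uM ketoconazole as full inhibition.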

Assay [11] shares this target. Briefly: qHTS Assay for Activators of Cytochrome P450 3A4 (AID 885). Note: nearly all actives have a fitted effect of over 65% in size. To be noted: recombinant CYP3A4, Luciferin-PPXE luminescence, 60 min; series mostly up to 57.1 µM. An outline of the steps: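 Human CYP3A4 (20 nM) with Luciferin-PPXE at 25 uM (its KM) in 200 mM KPO4; 10 min compound preincubation, then NADPH regeneration and 60 min reaction at RT. Luciferin read by luminescence; normalized to 57 uM ketoconazole full inhibition.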

For assay [12], the target named is Ubiquitin carboxyl-terminal hydrolase 1 (Homo sapiens) (UniProt O94782). Briefly: Inhibitors of USP1/UAF1: Pilot qHTS (AID 504865).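 Note: rhodamine fluorescence freed from ubiquitin-rhodamine substrate followed over time; top concentration of the series differs between compounds; % is set by controls: 0 for no effect and ±100 for the full control effect; nearly all actives have a fitted effect of over 35% in size.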 To be noted: purified USP1/UAF1, Ub-rhodamine cleavage fluorescence; series mostly up to 114 µM. Summed up: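 USP1/UAF1 complex at 1 nM preincubated 15 min at room temperature with compound, then Ub-Rho substrate added at 150 nM final. Fluorescence (480/540 nm) read kinetically in 50 mM HEPES pH 7.8, 0.5 mM EDTA, 1 mM TCEP, 0.1 mg/ml BSA, 0.01% Tween-20.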

Assay [13] can be described thus: AP1 Signaling Pathway (AID 357; active = well fitted curve in either direction with a large enough effect, not every such curve was filed as active; note: % is set by controls: 0 for no effect and ±100 for the full control effect). The note with it: ME-180 (cervical carcinoma) AP-1-bla reporter, EGF-induced, beta-lactamase ratio, 5 h; series mostly up to 38 µM. An outline of the steps: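 Read-out was the 460nm/530nm emission ratio (excitation 405nm) after CCF4 loading for 2.5 hours at room temperature. Cells carried an AP-1-driven beta-lactamase reporter, were stimulated with EC50 EGF plus compound for 5 hours, and AC50 values came from titrations.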

Assay [14] can be described thus: NFAT Signaling Pathway (AID 444; active = well fitted curve in either direction with a large enough effect, not every such curve was filed as active;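 note: carbachol stimulus at about its EC50 of 1 µM final; % is set by controls: 0 for no effect and ±100 for the full control effect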). To be noted: Jurkat NFAT-bla M1, carbachol, beta-lactamase ratio, 5 h; at 17.2 µM (top of the series). An outline of the steps:
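Read-out: CCF4 FRET ratio (460 nm/530 nm) after 1 h RT dye loading, used for %activity and AC50 from titration series. Cells: Jurkat NFAT-β-lactamase/M1 line, treated with compound plus 1 uM carbachol for 5 h, 37 °C.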

[15] abbreviates: measured here: cell count channel max response.
Where [16] appears, read: measured here: lipid channel max response.

Records with an inconclusive call do not appear. Calls of active or inactive are those of the source. Unless noted, calls come from the whole dose curve; as a rule, active = well fitted curve in the direction sought with a large enough effect; inconclusive = small, poorly fitted or top-dose-only effect, or another doubt; inactive = no such curve, though single readings can be large; an effect the other way counts as inactive or inconclusive.

3',5'-cyclic-AMP phosphodiesterase 4B (Homo sapiens), sequence (Q07343 whole entry, looked up): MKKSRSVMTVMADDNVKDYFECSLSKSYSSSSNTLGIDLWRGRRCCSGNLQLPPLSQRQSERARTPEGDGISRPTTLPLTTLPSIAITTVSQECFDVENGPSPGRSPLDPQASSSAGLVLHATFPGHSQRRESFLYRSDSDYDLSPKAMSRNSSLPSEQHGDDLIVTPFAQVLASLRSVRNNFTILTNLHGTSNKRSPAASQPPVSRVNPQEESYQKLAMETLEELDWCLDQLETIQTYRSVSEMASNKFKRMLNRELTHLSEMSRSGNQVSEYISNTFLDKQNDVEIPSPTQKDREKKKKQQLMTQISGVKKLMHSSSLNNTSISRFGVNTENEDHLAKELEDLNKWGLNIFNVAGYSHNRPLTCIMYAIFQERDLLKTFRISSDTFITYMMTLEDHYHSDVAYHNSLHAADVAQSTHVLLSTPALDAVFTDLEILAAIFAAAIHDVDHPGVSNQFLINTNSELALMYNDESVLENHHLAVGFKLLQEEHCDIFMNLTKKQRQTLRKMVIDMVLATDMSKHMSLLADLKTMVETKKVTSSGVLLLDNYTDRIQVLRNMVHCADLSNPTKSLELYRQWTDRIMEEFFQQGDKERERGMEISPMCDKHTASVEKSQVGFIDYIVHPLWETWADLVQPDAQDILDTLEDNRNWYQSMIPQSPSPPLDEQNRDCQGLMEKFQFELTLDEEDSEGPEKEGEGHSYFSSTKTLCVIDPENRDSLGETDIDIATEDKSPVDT
Cytochrome P450 3A4 (Homo sapiens), sequence (P08684 whole entry, looked up): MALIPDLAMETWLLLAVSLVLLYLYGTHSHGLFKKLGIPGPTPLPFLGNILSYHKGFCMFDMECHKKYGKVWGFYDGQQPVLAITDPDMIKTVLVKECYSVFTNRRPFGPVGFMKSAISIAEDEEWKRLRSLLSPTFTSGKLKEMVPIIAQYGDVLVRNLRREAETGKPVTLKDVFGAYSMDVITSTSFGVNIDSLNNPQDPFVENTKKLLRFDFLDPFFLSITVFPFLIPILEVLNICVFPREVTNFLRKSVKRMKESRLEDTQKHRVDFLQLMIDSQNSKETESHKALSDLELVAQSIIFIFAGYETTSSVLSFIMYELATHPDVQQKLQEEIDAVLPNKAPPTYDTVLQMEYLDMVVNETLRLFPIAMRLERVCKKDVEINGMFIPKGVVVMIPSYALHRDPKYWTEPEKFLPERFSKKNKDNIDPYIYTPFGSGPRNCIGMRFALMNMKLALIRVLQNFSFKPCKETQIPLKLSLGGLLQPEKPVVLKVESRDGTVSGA
DNA dC->dU-editing enzyme APOBEC-3G (Homo sapiens), sequence (Q9HC16 whole entry, looked up): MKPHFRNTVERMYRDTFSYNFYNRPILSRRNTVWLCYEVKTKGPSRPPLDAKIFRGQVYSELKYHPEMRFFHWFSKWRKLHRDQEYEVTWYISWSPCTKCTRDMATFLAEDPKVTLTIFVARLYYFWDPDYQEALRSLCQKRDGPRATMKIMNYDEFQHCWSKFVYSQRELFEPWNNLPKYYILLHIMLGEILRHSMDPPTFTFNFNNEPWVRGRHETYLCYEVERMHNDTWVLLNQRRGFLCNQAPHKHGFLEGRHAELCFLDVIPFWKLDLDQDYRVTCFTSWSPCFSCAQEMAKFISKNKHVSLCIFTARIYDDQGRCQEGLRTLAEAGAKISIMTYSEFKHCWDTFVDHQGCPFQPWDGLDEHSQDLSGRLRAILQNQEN
Glucocorticoid receptor (Homo sapiens), sequence (P04150 whole entry, looked up): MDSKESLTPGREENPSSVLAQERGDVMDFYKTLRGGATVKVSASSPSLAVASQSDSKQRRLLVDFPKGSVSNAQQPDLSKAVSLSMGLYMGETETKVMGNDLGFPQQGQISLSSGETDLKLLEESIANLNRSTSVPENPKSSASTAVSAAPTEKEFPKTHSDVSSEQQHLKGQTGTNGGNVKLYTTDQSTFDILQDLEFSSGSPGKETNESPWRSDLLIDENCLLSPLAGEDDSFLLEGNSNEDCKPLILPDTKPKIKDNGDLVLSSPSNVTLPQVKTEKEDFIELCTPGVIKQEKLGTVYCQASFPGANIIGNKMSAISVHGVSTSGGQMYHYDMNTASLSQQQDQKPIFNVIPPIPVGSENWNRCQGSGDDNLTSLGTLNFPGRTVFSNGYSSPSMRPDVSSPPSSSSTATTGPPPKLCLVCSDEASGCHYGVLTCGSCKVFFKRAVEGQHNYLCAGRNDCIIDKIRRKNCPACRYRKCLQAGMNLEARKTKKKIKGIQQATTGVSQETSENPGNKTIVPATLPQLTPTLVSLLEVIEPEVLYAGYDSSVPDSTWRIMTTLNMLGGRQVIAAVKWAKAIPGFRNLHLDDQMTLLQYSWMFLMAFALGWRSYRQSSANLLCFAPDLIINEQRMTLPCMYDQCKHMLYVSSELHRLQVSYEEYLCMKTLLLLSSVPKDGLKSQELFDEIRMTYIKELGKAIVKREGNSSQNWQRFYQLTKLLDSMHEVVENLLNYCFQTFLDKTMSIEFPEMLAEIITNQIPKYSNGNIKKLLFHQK
Ubiquitin carboxyl-terminal hydrolase 1 (Homo sapiens), sequence (O94782 whole entry, looked up): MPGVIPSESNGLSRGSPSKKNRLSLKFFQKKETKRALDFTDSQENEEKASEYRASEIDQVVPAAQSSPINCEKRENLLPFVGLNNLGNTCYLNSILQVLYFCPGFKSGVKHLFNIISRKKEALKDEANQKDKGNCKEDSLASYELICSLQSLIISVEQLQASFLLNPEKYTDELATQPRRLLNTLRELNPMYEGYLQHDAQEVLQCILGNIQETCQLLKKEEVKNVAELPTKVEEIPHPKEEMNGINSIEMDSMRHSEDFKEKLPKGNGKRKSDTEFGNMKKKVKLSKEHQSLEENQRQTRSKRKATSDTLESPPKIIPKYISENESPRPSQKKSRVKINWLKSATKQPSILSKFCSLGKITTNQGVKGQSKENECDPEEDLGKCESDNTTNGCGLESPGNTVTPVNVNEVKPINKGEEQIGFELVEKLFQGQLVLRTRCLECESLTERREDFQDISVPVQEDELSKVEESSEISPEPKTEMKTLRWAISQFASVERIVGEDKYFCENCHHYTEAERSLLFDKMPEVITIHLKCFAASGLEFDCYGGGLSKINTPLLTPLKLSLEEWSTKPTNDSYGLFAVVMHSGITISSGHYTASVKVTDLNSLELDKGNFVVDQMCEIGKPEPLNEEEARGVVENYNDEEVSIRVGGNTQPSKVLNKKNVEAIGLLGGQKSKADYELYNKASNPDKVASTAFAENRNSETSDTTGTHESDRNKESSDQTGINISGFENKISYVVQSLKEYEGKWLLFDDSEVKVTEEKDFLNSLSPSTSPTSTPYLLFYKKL
Cytochrome P450 1A2 (Homo sapiens), sequence (P05177 whole entry, looked up): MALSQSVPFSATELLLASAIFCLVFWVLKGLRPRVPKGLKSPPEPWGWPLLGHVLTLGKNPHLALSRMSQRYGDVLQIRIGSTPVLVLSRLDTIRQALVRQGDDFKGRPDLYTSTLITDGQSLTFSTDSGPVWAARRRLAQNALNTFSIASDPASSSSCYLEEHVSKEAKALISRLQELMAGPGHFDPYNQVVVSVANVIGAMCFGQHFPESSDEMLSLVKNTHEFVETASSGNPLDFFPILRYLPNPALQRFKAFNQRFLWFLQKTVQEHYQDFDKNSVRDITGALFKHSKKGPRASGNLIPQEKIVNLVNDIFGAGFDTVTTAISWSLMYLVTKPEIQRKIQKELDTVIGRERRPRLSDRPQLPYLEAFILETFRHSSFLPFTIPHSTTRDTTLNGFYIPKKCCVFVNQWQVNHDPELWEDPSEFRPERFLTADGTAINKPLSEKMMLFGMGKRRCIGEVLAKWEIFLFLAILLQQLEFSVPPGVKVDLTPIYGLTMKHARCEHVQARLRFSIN
Cytochrome P450 2D6 (Homo sapiens), sequence (P10635 whole entry, looked up): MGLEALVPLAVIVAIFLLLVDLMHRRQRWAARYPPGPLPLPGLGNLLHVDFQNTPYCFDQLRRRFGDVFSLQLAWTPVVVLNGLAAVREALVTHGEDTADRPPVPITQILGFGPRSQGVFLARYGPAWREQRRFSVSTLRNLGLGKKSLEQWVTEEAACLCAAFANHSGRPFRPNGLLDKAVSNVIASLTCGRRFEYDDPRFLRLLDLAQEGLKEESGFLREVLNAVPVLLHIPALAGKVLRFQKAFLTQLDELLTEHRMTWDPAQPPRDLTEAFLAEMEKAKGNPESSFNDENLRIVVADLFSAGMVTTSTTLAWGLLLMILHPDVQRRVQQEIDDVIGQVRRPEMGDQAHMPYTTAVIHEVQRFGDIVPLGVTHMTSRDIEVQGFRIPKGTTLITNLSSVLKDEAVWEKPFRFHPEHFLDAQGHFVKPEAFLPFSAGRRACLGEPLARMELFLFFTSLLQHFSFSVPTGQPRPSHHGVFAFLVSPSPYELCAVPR

For `NC[C@H](CC(=O)O)c1ccc(Cl)cc1`, the Potency in [1] was > 46 µM (inactive); in [2], > 46 µM (inactive); in [5], 0.794 µM (active). Also, the compound was called inactive in [3]. For the same compound, the Potency result in [4], in assay [7] and in assay [8] was “inactive” each time. For the same compound, the activity change, negative = inhibition in assay [6] is 2.02% (inactive). In addition, the max response in [6] (setting [15]) came out at 12.8%; in assay [6] (setting [16]), 19.1%.
In the case of `Cc1c(C(=O)c2ccc3ccccc3c2)c2cccc3c2n1[C@H](CN1CCOCC1)CO3`, the Potency result in assay [9], in [4], in [11], in assay [7] and in assay [8] was “inactive” in each case. In addition, the Potency was > 46 µM (inactive) in assay [1], > 46 µM (inactive) in assay [2] and 7.94 µM (active) in assay [10].
Regarding `CCNC(=O)[C@@H]1O[C@@H](n2cnc3c(N)ncnc32)[C@H](O)[C@H]1O`, the Potency entry in [9], in assay [4], in assay [12], in assay [7] and in assay [8] was “inactive” throughout. The Potency in [1] and in assay [2] was > 46 µM (inactive) throughout. Also, in assay [6], the activity change, negative = inhibition is 0.939% (inactive). Also, the values for the max response in assay [6] (setting [15]) and in assay [6] (setting [16]) were -12.5% and -10.6%, respectively.
Regarding `C[C@](N)(CCP(=O)(O)O)C(=O)O`, the Potency in assay [1] and in assay [2] was > 46 µM (inactive) in each case. Moreover, in assay [3], the outcome was inactive. In assay [6], the activity change, negative = inhibition is 6.09% (inactive). The max response is -23.4% in assay [6] (setting [15]) and -20.7% in assay [6] (setting [16]). The Potency entry in [12], in [7] and in [8] was “inactive” throughout.
As for `NC(=NCc1ccc(Cl)cc1)SCCCc1cnc[nH]1`, the Potency in [1] was > 46 µM (inactive); in assay [2] it was > 46 µM (inactive); in assay [10], 1.58 µM (active). The Potency result in assay [11], in assay [7] and in assay [8] was “inactive” each time.
Consider `O=C(O)c1ccccc1-c1c2cc(Br)c(=O)cc-2oc2[c]([Hg])c(O)c(Br)cc12`, for which the outcome in assay [13] and in [3] was inactive. Moreover, the activity change, negative = inhibition in [14] was -24.9% (inactive). Moreover, the Potency was > 20.6 µM (inactive) in assay [2] and 25.1 µM (active) in assay [10]. For the same compound, the Potency result in [4] and in [11] was “inactive” throughout.
